The panel holds about 83,000 compounds, 20% with a hit somewhere; the sample as a whole holds those more often.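 Compound tested at a single concentration for 48 hours in 96-well plates; a percent growth value below 10 was scored as active.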 The source made the active and inactive calls.
Key:
Experiment in all cases: NCI-60 one-dose screen, 48 h (100 = growth as untreated, 0 = no growth, -100 = all killed)
Conditions in all cases: 10 µM unless noted
NCI-H23 lung = system: NCI-H23 lung
NCI-H226 lung = system: NCI-H226 lung
HOP-62 NSCLC = system: HOP-62 NSCLC
NCI-H460 lung = system: NCI-H460 lung
HOP-92 NSCLC = system: HOP-92 NSCLC
NCI-H522 lung = system: NCI-H522 lung
A549/ATCC NSCLC = system: A549/ATCC NSCLC
786-0 renal = system: 786-0 renal
COLO 205 colon = system: COLO 205 colon
K-562 leukemia = system: K-562 leukemia
MALME-3M melanoma = system: MALME-3M melanoma
MDA-MB-231 breast = system: MDA-MB-231 breast
RXF 393 renal = system: RXF 393 renal
SF-295 CNS = system: SF-295 CNS
SF-539 CNS = system: SF-539 CNS
UACC-257 melanoma = system: UACC-257 melanoma
M14 melanoma = system: M14 melanoma
DU-145 prostate = system: DU-145 prostate
SF-268 CNS = system: SF-268 CNS

Measured: growth

CO[C@@]12[C@@H]3NC3CN1C1=C(C(=O)C(N)=C(C)C1=O)[C@@H]2COC(N)=O (stereo partly specified)
active: NCI-H23 lung -3.61% | NCI-H226 lung -5.36% | NCI-H460 lung -18.9% | NCI-H522 lung -9.07% | A549/ATCC NSCLC -61% | 786-0 renal -3.82% | COLO 205 colon -0.289% | MALME-3M melanoma -12% | SF-295 CNS 5.61% | UACC-257 melanoma -11.7% | M14 melanoma 2.4%
inactive: HOP-62 NSCLC 19.2% | HOP-92 NSCLC 12.8% | K-562 leukemia 28.7% | MDA-MB-231 breast 67.5% | RXF 393 renal 11.9% | SF-539 CNS 11.8%

CCOC(C)(c1ccc(Cl)cc1)C1CCNCC1 (stereo unspecified)
inactive: NCI-H23 lung 101% | NCI-H226 lung 116% | HOP-62 NSCLC 93.3% | NCI-H460 lung 70.3% | HOP-92 NSCLC 85.2% | NCI-H522 lung 107% | A549/ATCC NSCLC 67.9% | 786-0 renal 91.9% | COLO 205 colon 118% | DU-145 prostate 102% | K-562 leukemia 65.3% | MALME-3M melanoma 99.9% | MDA-MB-231 breast 102% | RXF 393 renal 109% | SF-268 CNS 115% | SF-539 CNS 88.1% | UACC-257 melanoma 78.2% | M14 melanoma 86.6%

COc1ccc(C(=O)C(CN(C)C)c2ccccc2)cc1 (stereo unspecified)
active: HOP-92 NSCLC -4.35% | NCI-H522 lung -73.9% | 786-0 renal -36.2% | UACC-257 melanoma 2.45% | M14 melanoma -63%
inactive: NCI-H23 lung 13.2% | NCI-H226 lung 71.5% | HOP-62 NSCLC 83.6% | NCI-H460 lung 47.7% | A549/ATCC NSCLC 72.6% | COLO 205 colon 22.8% | K-562 leukemia 12.6% | MALME-3M melanoma 45% | MDA-MB-231 breast 33.4% | RXF 393 renal 18.6% | SF-295 CNS 54.3% | SF-539 CNS 14.2%

CN1CCN(Cc2ccc(NC(=O)c3cncc(C#Cc4cnc5cccnn45)c3)cc2C(F)(F)F)CC1
active: NCI-H23 lung -7.84% | NCI-H226 lung -3.9% | HOP-62 NSCLC -6.79% | NCI-H460 lung -12.6% | HOP-92 NSCLC -9.42% | NCI-H522 lung -37.1% | A549/ATCC NSCLC 4.87% | 786-0 renal 6.51% | COLO 205 colon -48.1% | DU-145 prostate 3.43% | K-562 leukemia 2.91% | MALME-3M melanoma -46.5% | MDA-MB-231 breast -14.4% | RXF 393 renal -56.3% | SF-268 CNS -27.9% | SF-539 CNS -47.9% | UACC-257 melanoma 3.46% | M14 melanoma -33.5%
inactive: SF-295 CNS 28.6%

CN(C)CCOc1nc2c3cccnc3cc(-c3cccc(Cl)c3)c2c2ncccc12
active: NCI-H460 lung -49.8% | COLO 205 colon -65.4% | K-562 leukemia -21% | MALME-3M melanoma -90.4% | MDA-MB-231 breast -11.5% | RXF 393 renal -87.4% | UACC-257 melanoma -57.5% | M14 melanoma -82.1%
inactive: NCI-H23 lung 31.2% | NCI-H226 lung 40.5% | HOP-62 NSCLC 44.4% | HOP-92 NSCLC 42.7% | NCI-H522 lung 34.1% | A549/ATCC NSCLC 22% | 786-0 renal 21.8% | DU-145 prostate 14.3% | SF-268 CNS 27.4% | SF-295 CNS 27.9% | SF-539 CNS 36.3%

Cc1cc(C)c2c(n1)sc1c(Nc3ccc(OCc4ccccc4)cc3)ncnc12
inactive: NCI-H23 lung 101% | NCI-H226 lung 96.2% | HOP-62 NSCLC 101% | NCI-H460 lung 98.8% | HOP-92 NSCLC 88.2% | NCI-H522 lung 90.1% | A549/ATCC NSCLC 101% | 786-0 renal 97.8% | DU-145 prostate 104% | K-562 leukemia 95.2% | MALME-3M melanoma 88.6% | MDA-MB-231 breast 109% | RXF 393 renal 104% | SF-268 CNS 101% | SF-295 CNS 101% | SF-539 CNS 107% | UACC-257 melanoma 106% | M14 melanoma 108%

COc1ccc(/C=C2\N=C(c3cccnc3)N(c3ccccc3)NC2=O)cc1
inactive: NCI-H23 lung 95.8% | NCI-H226 lung 86.8% | HOP-62 NSCLC 109% | NCI-H460 lung 96.4% | HOP-92 NSCLC 22.9% | NCI-H522 lung 98.2% | A549/ATCC NSCLC 95.7% | 786-0 renal 100% | DU-145 prostate 104% | K-562 leukemia 107% | MALME-3M melanoma 97.4% | MDA-MB-231 breast 92.1% | RXF 393 renal 89.9% | SF-268 CNS 91.9% | SF-295 CNS 95.2% | SF-539 CNS 103% | UACC-257 melanoma 102% | M14 melanoma 92.8%

COC1CC(N)C2OC(c3ccccc3)OCC2O1 (stereo unspecified)
inactive: NCI-H23 lung 103% | NCI-H226 lung 104% | HOP-62 NSCLC 114% | HOP-92 NSCLC 136% | NCI-H522 lung 98.7% | A549/ATCC NSCLC 97.9% | 786-0 renal 103% | COLO 205 colon 113% | DU-145 prostate 115% | K-562 leukemia 93.9% | MALME-3M melanoma 106% | MDA-MB-231 breast 98.3% | RXF 393 renal 115% | SF-268 CNS 108% | SF-539 CNS 101% | UACC-257 melanoma 95.4% | M14 melanoma 107%

COc1ccc(-c2nsc3c2NC(=O)CC3c2ccc3c(c2)OCO3)cc1 (stereo unspecified)
inactive: NCI-H23 lung 35.1% | NCI-H226 lung 68.4% | HOP-62 NSCLC 31.2% | NCI-H460 lung 19.1% | A549/ATCC NSCLC 26.6% | 786-0 renal 57.5% | DU-145 prostate 14.8% | MDA-MB-231 breast 36% | RXF 393 renal 11.3% | SF-268 CNS 42.8% | UACC-257 melanoma 60.2% | M14 melanoma 18.2%
active: HOP-92 NSCLC 2.96% | NCI-H522 lung -30.1% | COLO 205 colon -14.4% | K-562 leukemia 0.385% | MALME-3M melanoma -1.91% | SF-539 CNS -9%

— PubChem BioAssay (NCI)
